Data: PubChem BioAssay
Where “and” joins values, the source holds several entries; their conditions need not be identical. Identical values can stand only once. Inconclusive results are not listed. Calls of active or inactive are those of the source.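 How the source made its calls, unless noted: active means compounds whose cell count with miR-34 switched on is under 0.7 times the count with it off; inactive means the rest.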

Columns and labels:
[1] = compounds altering viability of human ES cells (AID 493140; call rule not given here;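 further: cells exposed to compounds for four days before counting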); details: human embryonic stem cell survival screen; stronger effect = higher value
[2] = viability loss with induced miR-34 in A549 – imaging, A549 dox-inducible miR-34, nuclei and caspase counts, primary screen (AID 1347080); details: A549 miR-34 inducible, Hoechst nuclei count, 48 h
[3] = target: ATP-dependent translocase ABCB1 (Homo sapiens) (UniProt P08183); test: P-glycoprotein substrate transport blockade – cell-based (AID 377; in the data active means fluorescence slope change above about 50%); details: MDR1-expressing cells, fluorescent substrate accumulation slope; stronger effect = higher value; concentration not given here
Chain of ATP-dependent translocase ABCB1 (Homo sapiens) (P08183 whole entry, looked up): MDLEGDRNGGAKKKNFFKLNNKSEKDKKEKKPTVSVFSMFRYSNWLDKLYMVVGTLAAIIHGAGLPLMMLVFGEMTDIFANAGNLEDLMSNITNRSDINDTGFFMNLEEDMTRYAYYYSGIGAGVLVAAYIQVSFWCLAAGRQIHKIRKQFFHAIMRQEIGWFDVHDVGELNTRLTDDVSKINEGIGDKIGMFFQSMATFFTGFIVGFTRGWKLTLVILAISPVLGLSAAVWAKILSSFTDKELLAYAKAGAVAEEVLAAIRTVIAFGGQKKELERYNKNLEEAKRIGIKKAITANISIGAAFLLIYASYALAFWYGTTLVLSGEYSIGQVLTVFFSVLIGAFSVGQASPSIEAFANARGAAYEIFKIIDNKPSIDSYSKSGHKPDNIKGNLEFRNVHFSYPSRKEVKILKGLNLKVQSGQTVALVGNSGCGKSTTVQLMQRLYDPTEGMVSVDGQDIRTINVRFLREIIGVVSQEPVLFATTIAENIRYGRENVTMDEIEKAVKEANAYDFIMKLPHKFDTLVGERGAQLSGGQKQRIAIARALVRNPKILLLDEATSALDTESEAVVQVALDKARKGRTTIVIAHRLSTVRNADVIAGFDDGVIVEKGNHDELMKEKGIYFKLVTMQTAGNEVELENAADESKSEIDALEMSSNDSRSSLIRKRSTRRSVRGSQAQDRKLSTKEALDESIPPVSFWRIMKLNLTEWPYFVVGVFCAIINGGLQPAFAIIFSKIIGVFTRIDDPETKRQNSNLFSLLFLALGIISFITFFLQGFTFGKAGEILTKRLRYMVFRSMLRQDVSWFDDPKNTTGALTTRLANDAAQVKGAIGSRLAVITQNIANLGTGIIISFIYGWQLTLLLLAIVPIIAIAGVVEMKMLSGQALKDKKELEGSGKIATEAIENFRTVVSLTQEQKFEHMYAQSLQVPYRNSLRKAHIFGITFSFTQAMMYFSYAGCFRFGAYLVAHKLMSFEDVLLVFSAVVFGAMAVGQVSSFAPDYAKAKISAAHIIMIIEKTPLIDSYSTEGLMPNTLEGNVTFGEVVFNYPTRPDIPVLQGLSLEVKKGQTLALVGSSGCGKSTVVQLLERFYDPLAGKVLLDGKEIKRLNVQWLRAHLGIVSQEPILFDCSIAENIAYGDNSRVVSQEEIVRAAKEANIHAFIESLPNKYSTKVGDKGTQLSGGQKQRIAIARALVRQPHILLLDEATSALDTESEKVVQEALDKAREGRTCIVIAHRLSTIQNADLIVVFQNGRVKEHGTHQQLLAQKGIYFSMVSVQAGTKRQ

[4] = P. berghei load reduction in hepatocytes – cell-based, HepG2, luciferase luminescence, HepG2 viability, primary screen (AID 624349; in the data active means parasite load remaining mostly below about 12%, no sharp cut-off; inactive means mostly above about 10%;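 further: 100% = mean of DMSO negative control wells on the same plate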); details: P. berghei liver stage in HepG2, luciferase luminescence, concentration not given here; parasite load remaining: stronger effect = lower value; viability: measured here: HepG2 viability without parasites
[5] = stronger effect = lower value, cell number ratio, induced over uninduced
[6] = measured here: relative caspase fold change +Dox/-Dox
[7] = measured here: total cells with miR-34 induction, stronger effect = lower value
[8] = measured here: total cells without miR-34 induction

CCCCCCCCCCCCCCCCOCC(CO)OC (stereo not drawn)
survival [1]: 85.4 (inactive)
fold change [2, 5]: 1.02 (inactive)
fold change [2, 6]: 1.45
cell count [2, 7]: 5930
cell count [2, 8]: 5790

CCCCCC(=O)/C=C/[C@H]1[C@H](O)CC(=O)[C@@H]1C/C=C\CCCC(=O)O
survival [1]: 92.3 (inactive)
fold change [2, 5]: 0.973 (inactive)
fold change [2, 6]: 1.18
cell count [2, 7]: 6130
cell count [2, 8]: 6300

CCCCCCCCCCCCCCCCCCOC[C@H](COP(=O)([O-])OCC[N+](C)(C)C)OC(C)=O
survival [1]: 83.4 (inactive)
fold change [2, 5]: 0.968 (inactive) and 1 (inactive)
fold change [2, 6]: 1.1 and 0.859
cell count [2, 7]: 5740 and 5730
cell count [2, 8]: 5930 and 5720

CCCCCC(O)/C=C/C=O (stereo not drawn)
survival [1]: 101 (inactive)
fold change [2, 5]: 0.954 (inactive)
fold change [2, 6]: 1.27
cell count [2, 7]: 5280
cell count [2, 8]: 5530

CCCCCCCC/C=C\CCCCCCCC(=O)OCC(CO)OC(=O)CCCCCCC/C=C\CCCCCCCC (stereo not drawn)
survival [1]: 88.4 (inactive)
fold change [2, 5]: 1.01 (inactive)
fold change [2, 6]: 1.34
cell count [2, 7]: 5020
cell count [2, 8]: 4970

CCCCCCCCCCCCCCCCOCC(COP(=O)([O-])OCC[N+](C)(C)C)OC (stereo not drawn)
survival [1]: 64.4 (inactive)
fold change [2, 5]: 0.921 (inactive)
fold change [2, 6]: 1.04
cell count [2, 7]: 5520
cell count [2, 8]: 5990

CCCCC[C@H](O)/C=C/[C@@H]1[C@@H](CCCCCCC(=O)O)[C@@H](O)C[C@H]1O
survival [1]: 96.8 (inactive)
fold change [2, 5]: 0.91 (inactive) and 0.991 (inactive)
fold change [2, 6]: 1.19 and 1.15
cell count [2, 7]: 5960 and 6030
cell count [2, 8]: 6550 and 6090

CCCCCCCCCCCCCC(=O)N[C@H](C)[C@@H](O)c1ccccc1
survival [1]: 87.5 (inactive)
fold change [2, 5]: 1.02 (inactive)
fold change [2, 6]: 1.49 and 1.71
cell count [2, 7]: 5830 and 6030
cell count [2, 8]: 5700 and 5920

CCCCCCCCCCCCCCCC(=O)C1=C(O)C(CO)OC1=O (stereo not drawn)
survival [1]: 98.2 (inactive)
fold change [2, 5]: 0.877 (inactive)
fold change [2, 6]: 0.963
cell count [2, 7]: 5220
cell count [2, 8]: 5960

CCCCCCCCCCCCC(O)C(=O)O (stereo not drawn)
survival [1]: 71.7 (inactive)
fold change [2, 5]: 0.965 (inactive) and 0.989 (inactive)
fold change [2, 6]: 1.1 and 0.875
cell count [2, 7]: 6110 and 6000
cell count [2, 8]: 6330 and 6060

Cn1c(-c2ccc3c(c2)OCO3)cc(=O)c2ccccc21
fluorescence slope change [3]: 6.8% (inactive)
survival [1]: 4.17 (inactive)
parasite load remaining [4]: 95.4% (inactive)
viability [4]: 95.4%
fold change [2, 5]: 0.89 (inactive)
fold change [2, 6]: 1.11
cell count [2, 7]: 8470
cell count [2, 8]: 9520

CCCCCCCCCCCCCCCC(=O)NCCc1ccc(O)c(O)c1
survival [1]: 69.7 (inactive)
fold change [2, 5]: 0.93 (inactive)
fold change [2, 6]: 0.624
cell count [2, 7]: 5560
cell count [2, 8]: 5980

CCCCCCCC/C=C\CCCCCCCCOC[C@H](COP(=O)([O-])OCC[N+](C)(C)C)OC(C)=O
survival [1]: 95.4 (inactive)
fold change [2, 5]: 0.905 (inactive)
fold change [2, 6]: 1.27
cell count [2, 7]: 6070
cell count [2, 8]: 6700
